# High-throughput results as filed in PubChem.
# NTR1 ag: NTR1 (human) agonism. P30989. NTR1-U2OS beta-arrestin-GFP spot imaging, agonist mode. activation, % at 20 µM. 330,000 tested, 0.17% active;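 active means activation at or above 40% of the spot to cytoplasm intensity ratio, with at least 20 cells analyzed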
# CHO-K1 Ca ag: nonselective activator or artifact in parental CHO-K1 cells | Fluo-8 calcium fluorescence; scaled to maximal ATP response, vehicle zero | activation, % at 3 µM | 360,000 tested, 0.48% active | AID 602248; in the data active means activation above about 15%;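 further: untransfected CHO-K1 host cells lacking M1 receptor as counterscreen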
# CHO-K1 Ca PAM: M1 PAM counterscreen hit in parental CHO-K1 cells; ATP EC20, Fluo-8 calcium fluorescence; 0% at ATP EC20, 100% at ATP max; activation, % at 3 µM; 360,000 tested, 0.02% active; AID 602247;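 active means activation above the run cutoff, the mean activation of all test compounds plus 3 SD, cut at about 40% in these data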;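 further: peak over basal fluorescence ratio in a 140 s read after ATP addition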
# ANO1 activ: activators or potentiators of mouse TMEM16A chloride channel | Q8BHY3 | HEK293 TMEM16A/YFP-H148Q/I152L, iodide quench fluorescence; stronger effect = lower value | B-score at 10 µM | 340,000 tested, 0.3% active | AID 623877;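 active means fluorescence-ratio B-score plate-corrected deviation score at least 3 library SD below zero, with starting fluorescence score within 5 deviations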;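 further: channel opened by trigger with iodide after compound preincubation; score built on the fluorescence ratio of max minus min over baseline; more negative score means more quench and so TMEM16A activation or potentiation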
# Target sequence (Q8BHY3 whole entry, looked up): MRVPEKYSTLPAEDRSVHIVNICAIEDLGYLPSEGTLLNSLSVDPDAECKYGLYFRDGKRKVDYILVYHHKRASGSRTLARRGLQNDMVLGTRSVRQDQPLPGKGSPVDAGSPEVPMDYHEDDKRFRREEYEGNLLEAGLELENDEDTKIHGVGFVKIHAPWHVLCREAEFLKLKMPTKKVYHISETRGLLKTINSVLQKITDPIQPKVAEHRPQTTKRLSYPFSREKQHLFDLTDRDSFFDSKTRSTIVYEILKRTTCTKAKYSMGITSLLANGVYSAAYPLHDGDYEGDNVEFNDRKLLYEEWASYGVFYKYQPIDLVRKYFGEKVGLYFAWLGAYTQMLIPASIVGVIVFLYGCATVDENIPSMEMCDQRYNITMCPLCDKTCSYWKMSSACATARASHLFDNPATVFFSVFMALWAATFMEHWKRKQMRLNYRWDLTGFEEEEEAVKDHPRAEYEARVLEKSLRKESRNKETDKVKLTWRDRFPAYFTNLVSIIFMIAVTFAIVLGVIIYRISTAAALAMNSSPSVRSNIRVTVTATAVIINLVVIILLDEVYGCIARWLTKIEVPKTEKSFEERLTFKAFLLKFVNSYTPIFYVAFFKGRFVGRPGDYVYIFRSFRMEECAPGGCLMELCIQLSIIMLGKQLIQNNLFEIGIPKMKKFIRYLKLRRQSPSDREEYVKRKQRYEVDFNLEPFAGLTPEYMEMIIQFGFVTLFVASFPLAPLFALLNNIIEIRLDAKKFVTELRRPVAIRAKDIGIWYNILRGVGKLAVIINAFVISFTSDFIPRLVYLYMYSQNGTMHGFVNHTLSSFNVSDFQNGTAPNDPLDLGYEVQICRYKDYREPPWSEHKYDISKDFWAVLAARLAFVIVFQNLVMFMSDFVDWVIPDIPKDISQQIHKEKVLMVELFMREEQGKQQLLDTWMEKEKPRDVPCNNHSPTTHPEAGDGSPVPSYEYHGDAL
# ANO1 block: mouse TMEM16A channel inhibition, primary screen; Q8BHY3; HEK293 TMEM16A/YFP iodide influx fluorescence, ionomycin; normalized B-score (activity score, 25-100; higher = stronger inhibition) at 10 µM; 310,000 tested, 1.2% active;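 active means ratio plate-corrected score three or more library SD toward inhibition, starting fluorescence score within five deviations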;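 further: score derived from kinetic fluorescence span divided by baseline fluorescence per well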
# CHO-K1 Ca antag: nonselective inhibitor or artifact in parental CHO-K1 cells; 360,000 tested, 0.6% active; inhibition, % at 3 µM; AID 602250; ATP-induced calcium, Fluo-8 fluorescence;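 active means inhibition above a per-plate cutoff, the plate's mean sample inhibition plus 3 SD, cut at about 24% in these data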
# A number is an active result; - = inactive; . = not tested or not shown; ! = not confirmed by another sample. Rows were chosen to be rich in hits. Some 2.2% of all compounds tested hit in one or more screens of this group.
SMILES,NTR1 ag,CHO-K1 Ca ag,CHO-K1 Ca PAM,ANO1 activ,ANO1 block,CHO-K1 Ca antag
CCOC(=O)c1sc(NC(=O)c2cc(-c3ccc(C)cc3)nc3ccccc23)c(C#N)c1C,-,-,-,-,-,-
Cc1cccc(C)c1NC(=O)c1cc(S(=O)(=O)N2CCc3ccccc32)cn1C,-,-,-,-,-,-
N#CCCn1nc(-c2ccccc2)cc1Nc1ccccc1NC(=O)C(F)(F)F,-,-,-,-,-,-
CCOc1ccccc1-c1cncc(NC)n1,.,-,-,.,.,-
COc1ccccc1-c1c(C)nn2c(N3CCOCC3)cc(C)nc12,-,-,-,-,-,-
COc1cc(/C=N/N2C(=O)CSC2=S)cc(Br)c1O,.,48.4,-,-,.,-
O=C(Nc1cc(Cl)ccc1Cl)N1CCN(C(=O)Nc2cc(Cl)ccc2Cl)CC1,.,-,-,-,.,-
O=C(O)c1cccc(NC(=S)NC(NC(=O)c2ccco2)C(Cl)(Cl)Cl)c1 (stereo unspecified),-,-,-,-,-,-
CCOC(=O)C1=C(CC)Nc2ccccc2N/C1=N\S(=O)(=O)c1cc(Br)ccc1Br,-,-,-,-,.,32.7
CCOc1cc(CNCc2ccncc2)cc(Br)c1OCc1ccccc1F,-,-,-,-,25,-
C=CCN1C=C/C(=C\C=C(C#N)C#N)c2ccccc21,-,-,-,-,-,-
CC(C)NC(=O)CN1CCN(C(c2ccnc3ccccc23)c2nnnn2-c2ccc3c(c2)OCCO3)CC1 (stereo unspecified),.,-,-,.,.,-
Cc1cccc(N=Nc2ccc(O)c3ncccc23)c1,-,-,-,-,-,-
CC1(C)Cc2cccc(OCC(=O)Nc3cc(C(F)(F)F)ccc3N3CCOCC3)c2O1,-,-,-,-,-,30.3
O=C(Nc1nnc(-c2ccc(Cl)cc2)o1)c1nc2ccccc2s1,-,-,-,-12.8,-,-
COc1ccc(C(=O)N2CCN=C2c2ccccc2)cc1OC,-,-,-,-,-,26.2
COc1nnc(-c2ccc(N3CCCCC3)c(NC(=O)C3CCCCC3)c2)c2ccccc12,-,-,-,-,100,-
COc1ccccc1CCC(=O)Nc1ccc(OC)c(S(=O)(=O)N2CCCCC2)c1,-,-,-,-,.,-
Cc1cc(=S)cc(C)n1CCCO,-,-,-,-,-,28.6
CC(=O)NC(c1ccc(F)c(F)c1)c1nc(-c2cccs2)cs1 (stereo unspecified),.,-,-,.,.,-
COCCCNC(=O)c1ccccc1Oc1ccccc1,-,-,-,-,-,-
COc1cc(Cl)c(C)cc1NC(=O)CSc1cc(Cl)ccc1Cl,-,-,-,-,100,-
CN1CCCCC1(C)C(=O)NCc1ccc(F)cc1 (stereo unspecified),.,-,-,.,.,25
CC(C)(C)c1ccc(OCCCNCc2ccccc2)cc1,-,-,-,-,-,-
Cc1ccc(S(=O)(=O)Nc2ccc3c(c2)C(=O)N([C@@H](C)CO)C[C@@H](C)[C@@H](CN(C)S(=O)(=O)c2ccccc2)OCCCC[C@H](C)O3)cc1,.,-,-,.,.,23.7
SMILES,NTR1 ag,CHO-K1 Ca ag,CHO-K1 Ca PAM,ANO1 activ,ANO1 block,CHO-K1 Ca antag
O=C(Cc1ccccc1)Nc1ccc(N2CCOCC2)cc1N1CCOCC1,-,-,-,-,-,-
Cc1nccn1CC(=O)c1ccccc1,.,-,-,.,.,-
NCC(c1ccc(Cl)cc1Cl)c1c[nH]c2ccccc12 (stereo unspecified),-,15.3,-,-,-,25.2
Nc1ccc(/C=C/C(=O)c2cccs2)cc1,-,22.1,-,-5.74,-,-
CCCOc1ccc(C(=O)NC(=S)NNC(=O)c2c(-c3ccccc3)noc2C)cc1,-,32.7,-,-,100,-
C/C(=N\Nc1ncc(Cl)cc1Cl)c1ccccn1,.,-,-,-7.78,.,-
COc1ccc(-c2nnc3ccc(SCC(=O)NCc4ccco4)nn23)cc1,-,-,-,-,-,-
O=C(Nc1ccc(Cl)c(Cl)c1)Nc1ccc(Br)cc1F,-,-,-,-,-,27.5
CCCc1cc(C(=O)Nc2cc(OC)ccc2OC)cs1,-,-,-,-,-,25.1
N#Cc1cc2nc(O)c(O)nc2cc1[N+](=O)[O-],-,-,-,-,-,-
Cc1noc(C)c1NC(=O)Nc1ccc2c(c1)C(=O)N([C@H](C)CO)C[C@@H](C)[C@@H](CN(C)S(=O)(=O)c1cn(C)cn1)OCCCC[C@H](C)O2,.,-,-,.,.,26.0
Cc1c(C(=O)NC2CC(C)(C)NC(C)(C)C2)oc2c(Cl)cccc12,.,-,-,.,.,-
O=C1C(Cl)=C(N2CCC(C(=O)O)CC2)C(=O)c2ccccc21,-,-,-,-,-,-
O=C(Nc1sc2c(c1C(=O)O)CCC2)c1ccccc1,-,-,-,-,-,-
O=C1/C(=C\c2cc(Cl)c(O)c(Cl)c2)SC(=S)N1Cc1ccccc1,.,16.2,-,-,-,-
C=C1C(=O)c2sccc2C(c2ccc(OC)c(OC)c2)C1COC(C)=O (stereo unspecified),.,-,-,-4.85,.,-
COc1cc(NC(=O)C(C)Oc2ccccc2)c(OC)cc1NC(=O)c1ccccc1 (stereo unspecified),-,-,-,-,-,24.3
CCOC(=O)c1c(-c2ccccc2)csc1NC(=O)C1CCCO1 (stereo unspecified),-,-,-,-,-,-
CCOC(=O)c1csc(-c2snnc2C)n1,-,16.7,-,-,-,-
NC(=O)c1ccsc1NC(=O)COC(=O)/C=C/c1ccccc1,-,-,-,-,-,27.5
CS(=O)(=O)NCCOc1ccc(S(=O)(=O)NCCOc2ccccc2)cc1,-,-,-,-,-,32
O=C(C(=NNc1ccccc1)C(=S)Nc1ccccc1)c1ccccc1,.,-,-,.,.,-
Nc1ccn([C@@H]2O[C@H](C(=O)N[C@H](CO)c3ccccc3)[C@@H](O)[C@H]2O)c(=O)n1,.,-,-,.,.,-
CO/N=C/CC(=O)Nc1ccc(F)cc1F,-,-,-,-,-,-
CCCN1CCN(CCCNC(=O)CN2C(=O)COc3ccc(C(C)(C)C)cc32)CC1,.,-,-,.,.,-
O=C(O)c1nn(Cc2nc3ccccc3o2)c(=O)c2ccccc12,-,-,-,-4.8,-,-
